{"source": "ChEMBL document CHEMBL2218924", "about": "“A broad activity screen in support of a chemogenomic map for kinase signalling research and drug discovery” (Biochem J, 2013)"}
{"target": "T1, Tyrosine-protein kinase ZAP-70 (Homo sapiens) (UniProt P43403)", "T1 sequence (whole entry)": "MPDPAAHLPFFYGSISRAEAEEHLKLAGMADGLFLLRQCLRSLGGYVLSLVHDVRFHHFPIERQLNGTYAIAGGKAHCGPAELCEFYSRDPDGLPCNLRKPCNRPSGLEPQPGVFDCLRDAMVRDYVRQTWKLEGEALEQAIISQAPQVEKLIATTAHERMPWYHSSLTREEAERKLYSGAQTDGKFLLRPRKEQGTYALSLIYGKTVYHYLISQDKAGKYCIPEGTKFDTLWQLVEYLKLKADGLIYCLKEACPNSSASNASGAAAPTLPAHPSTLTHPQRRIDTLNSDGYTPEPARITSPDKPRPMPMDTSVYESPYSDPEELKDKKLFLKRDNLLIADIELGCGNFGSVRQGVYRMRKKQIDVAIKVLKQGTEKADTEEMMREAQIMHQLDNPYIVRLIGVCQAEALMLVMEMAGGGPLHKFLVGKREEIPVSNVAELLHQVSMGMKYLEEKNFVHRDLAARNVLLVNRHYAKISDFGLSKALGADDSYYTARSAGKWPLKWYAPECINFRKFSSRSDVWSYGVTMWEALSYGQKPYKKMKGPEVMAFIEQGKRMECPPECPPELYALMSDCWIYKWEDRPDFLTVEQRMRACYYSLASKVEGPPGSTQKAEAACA", "conditions": "at 10 µM", "units": {"residual activity": "%"}}
{"smiles": "O=C(O)c1ccc2c3c1cccc3c(=O)n1c3ccccc3nc21", "residual activity": 111}
{"smiles": "COc1ccc(C(=O)Nc2sc3c(c2C(N)=O)CCCC3)cc1OC", "residual activity": 114}
{"smiles": "Cc1ccc(NC2=CC(=O)c3sc(C)nc3C2=O)cc1", "residual activity": 96}
{"smiles": "O=C1Cc2c([nH]c3ccc([N+](=O)[O-])cc23)-c2ccccc2N1", "residual activity": 105}
{"smiles": "CCN(CC)CCCCN1c2ccccc2Oc2ccc(Cl)cc21", "residual activity": 124}
{"smiles": "Cn1cnc2cc3c(Nc4cccc(Br)c4)ncnc3cc21", "residual activity": 89}
{"smiles": "O=c1cc(N2CCOCC2)oc2c1ccc1ccccc12", "residual activity": 93}
{"smiles": "CCC(=O)Nc1ccc2ncnc(Nc3cccc(Br)c3)c2c1", "residual activity": 109}
{"smiles": "N#C/C(=C(\\N)Sc1ccc(N)cc1)c1ccccc1C(F)(F)F", "residual activity": 101}
{"smiles": "CNc1cc2c(Nc3cccc(Br)c3)ncnc2cn1", "residual activity": 108}
{"smiles": "CC(=O)O/N=C1\\C(=C2\\C(=O)Nc3cc(Br)ccc32)Nc2ccccc21", "residual activity": 87}
{"smiles": "CO[C@H]1C[C@@H]2CC[C@@H](C)[C@@](O)(O2)C(=O)C(=O)N2CCCC[C@H]2C(=O)O[C@H]([C@H](C)C[C@@H]2CC[C@@H](O)[C@H](OC)C2)CC(=O)[C@H](C)/C=C(\\C)[C@@H](O)[C@@H](OC)C(=O)[C@H](C)C[C@H](C)/C=C/C=C/C=C/1C", "residual activity": 121}
{"smiles": "COc1ccc(-c2cnc3c(-c4ccsc4)cnn3c2)cc1", "residual activity": 128}
{"smiles": "N#Cc1cnc2cnc(NCc3cccnc3)cc2c1Nc1ccc(F)c(Cl)c1", "residual activity": 38}
{"smiles": "CC#CC(=O)Nc1cc2c(Nc3ccc(F)c(Cl)c3)ncnc2cn1", "residual activity": 100}
{"smiles": "Oc1c2ccccc2c2c3c(cccc13)N=N2", "residual activity": 98}
{"smiles": "CO[C@@H]1[C@H](N(C)C(=O)c2ccccc2)C[C@H]2O[C@]1(C)n1c3ccccc3c3c4c(c5c6ccccc6n2c5c31)C(=O)NC4", "residual activity": 60}
